The record followed here is PubChem BioAssay.

Values without a mark were called inactive. The rule behind the calls is not given here.

The nature of the experiment: inhibitors of hydroxyurea-induced Chk1 phosphorylation, primary screen, imaging, HeLa, phospho-Chk1 nuclear intensity (AID 1187). Note: test concentration not given here. The note with it: hydroxyurea-induced phospho-Chk1 immunofluorescence imaging, higher = more signal.
Regarding `O=C(O)[C@@H]1[C@@H]2C(=O)N(c3ccccc3)C(=O)[C@@H]2C[C@@H]1Sc1ccccc1`, the z-score is -0.162. In the case of `CCOC(=O)C1=CC[C@@H](c2ccccc2F)N(S(=O)(=O)c2ccc(C)cc2)[C@H]1c1ccccc1`, the z-score was -0.82. Consider `C=CCN1Cc2ccccc2[C@@H]2OC(c3ccc(OCCCO)cc3)=N[C@]2(CC=C)C1=O`, for which the z-score was -1.39. The result for `O=C(NCCN1CCOCC1)[C@@H]1c2ccccc2C(=O)N(C2Cc3ccccc3C2)[C@H]1c1ccc(CO)cc1` reads -0.411; that for `C=CCC(OC(C)=O)[C@@H]1[C@@H](N(Cc2cccc3ccccc23)C(=O)Cc2ccc(OC)cc2)c2cc(OCCCO)ccc2N1C(=O)c1ccc(-c2ccccc2)cc1` (stereo partly drawn), -0.13. The result for `CC(C)[Si](C#CCCCC#N)(O[C@H](c1ccccc1)c1cn(Cc2ccccc2)nn1)C(C)C` reads -0.29; that for `NCCCCCCNC(=O)[C@@H]1C[C@@H]2C(=O)N[C@@H](CCCCN)C(=O)N2[C@@H]1c1ccc(O)cc1`, -0.123; that for `CCN(CC)c1ccc(N2CC=CC34O[C@@H]5/C=C\CCCOC(=O)C5[C@H]3C(=O)N(C(C)CO)[C@@H]4C2=O)cc1` (stereo partly drawn), 0.804. For `CC(C)N1C(=O)C[C@@](C(=O)O)(c2ccc([N+](=O)[O-])cc2)[C@H]1c1ccc(CO)cc1` the value was -0.0057; for `CN(C)C(=O)[C@@]1(Cc2ccccc2)N=C(c2ccc(OCCCO)cc2)O[C@H]1c1ccccc1`, -0.304.

Take `Cc1ccc(S[C@]2(C(=O)NC(C)C)CC(=O)N(Cc3cc(C(F)(F)F)cc(C(F)(F)F)c3)[C@@H]2c2ccc(CO)cc2)cc1`: the z-score was 0.116.

Turning to `COCC(=C=CC[C@H](O)c1ccc(CO)o1)CCO`, the z-score was 0.295. For `CCCCCN1CC=CC23O[C@@H]4/C=C\CCCOC(=O)C4[C@H]2C(=O)N(C(C)CO)[C@@H]3C1=O` (stereo partly drawn) the value was 0.37. The result for `COc1ccc([Si](C)(C)[C@@H]2[C@@H](CCO)O[C@]3(C(=O)N(Cc4cccc(NC(=O)[C@H](C)O)c4)c4ccccc43)[C@H]2C)cc1` reads -0.189; that for `Cc1ccc(S[C@]2(C(=O)NCc3ccccc3)CC(=O)N(C3CCCCC3)[C@@H]2c2ccc(CO)cc2I)cc1`, 0.557; that for `CC(C)c1ccc(NN2C(C(O)c3ccc(F)cc3)C=CC3C(=O)N(c4ccccc4)C(=O)C32)cc1` (stereo not drawn), 0.374. Take `COC(=O)[C@@]1(Cc2ccccc2)[C@H]2c3cc(C(=O)N4CCCC4)n(CCc4ccccn4)c3C[C@H]2CN1C(=O)c1ccccc1`: the z-score is 0.491. For `CCCN1C(=O)[C@]2(Cc3ccccc31)N=C(c1ccc(OCCCO)cc1)O[C@@H]2c1ccccc1` the value was 0.825; for `O=C1[C@H]2C=C(I)[C@H](C[C@@H]2OCCOCCO)[C@@]12CO2`, 0.401. As for `CCCCCCc1nc(Cc2cc(OC)c(OC)c(OC)c2)cc2c1[Si](C(C)C)(C(C)C)OC2`, the z-score is -0.743. For `COC(=O)C(CC#Cc1ccc2c(c1)[C@]1(C(=O)N2)[C@H](c2ccc(O)cc2)N2[C@H](c3ccccc3)[C@H](c3ccccc3)OC(=O)[C@H]2[C@@H]1C(=O)NC[C@H](O)c1ccccc1)C(=O)OC`, the z-score was -0.171. For `COCCOC(=O)N1C(=O)[C@@]2(c3cc(C#CC4=CCCCC4)ccc31)[C@H](c1ccccc1OCCO)N1[C@H](c3ccccc3)[C@H](c3ccccc3)OC(=O)[C@H]1[C@@H]2C(=O)N1CCN(c2ncccn2)CC1` the value was -0.385; for `O[C@@H](Cc1ccccc1)[C@@H](/C=C/C1CC1)N(CC#Cc1ccccc1)Cc1ccccc1Br`, -0.214. For `COc1cc2c(cc1O)C=[N+](Cc1sc3ccccc3c1Cl)CC2` the value was 0.9; for `COc1ccc(C#Cc2ccc3c(c2)[C@]2(C(=O)N3)[C@H](C(=O)O)[C@H]3C(=O)O[C@H](c4ccccc4)[C@H](c4ccccc4)N3[C@@H]2c2ccc(O)cc2)cc1`, -0.651. For `Cn1cccc1C(O)C1C=CC2C(=O)N(c3ccccc3)C(=O)C2N1Nc1ccccc1` (stereo not drawn), the z-score is -0.436. In the case of `Cc1ccc(F)cc1S(=O)(=O)N[C@@H]1CCN(Cc2ccc(Br)cc2)C1`, the z-score was -0.335. With `CC1CC/C=C\[C@H]2OC34C=CCN(Cc5ccccc5)C(=O)[C@H]3N(C(CO)C(C)C)C(=O)[C@@H]4C2C(=O)O1` (stereo partly drawn), the z-score is -0.204.
